Bioassay records: PubChem, The Scripps Research Institute Molecular Screening Center
The list is not random: actives were taken first. Their share in the collection is about 1.1%.
MOR-DOR ag = OPRM1-OPRD1 heterodimerization agonism. P35372+P41143. cells, luminescence. activation, % at 9.3 µM. 0.3% of 340,000 active. AID 504326; in the data active means activation above about 18%;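 further: 0% = vehicle-treated cells and 100% = reference agonist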
Target sequence (P35372 whole entry, looked up): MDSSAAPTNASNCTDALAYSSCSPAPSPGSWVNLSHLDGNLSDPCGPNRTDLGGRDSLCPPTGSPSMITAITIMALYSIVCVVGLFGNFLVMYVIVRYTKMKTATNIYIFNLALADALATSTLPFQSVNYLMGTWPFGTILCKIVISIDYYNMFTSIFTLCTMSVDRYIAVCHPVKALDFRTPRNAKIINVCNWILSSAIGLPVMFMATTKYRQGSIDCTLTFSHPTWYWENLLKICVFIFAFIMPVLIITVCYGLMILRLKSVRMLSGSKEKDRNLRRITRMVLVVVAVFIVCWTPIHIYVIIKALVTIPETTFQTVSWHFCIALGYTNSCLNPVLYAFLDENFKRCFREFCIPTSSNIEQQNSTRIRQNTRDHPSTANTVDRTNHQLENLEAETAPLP
Target sequence (P41143 whole entry, looked up): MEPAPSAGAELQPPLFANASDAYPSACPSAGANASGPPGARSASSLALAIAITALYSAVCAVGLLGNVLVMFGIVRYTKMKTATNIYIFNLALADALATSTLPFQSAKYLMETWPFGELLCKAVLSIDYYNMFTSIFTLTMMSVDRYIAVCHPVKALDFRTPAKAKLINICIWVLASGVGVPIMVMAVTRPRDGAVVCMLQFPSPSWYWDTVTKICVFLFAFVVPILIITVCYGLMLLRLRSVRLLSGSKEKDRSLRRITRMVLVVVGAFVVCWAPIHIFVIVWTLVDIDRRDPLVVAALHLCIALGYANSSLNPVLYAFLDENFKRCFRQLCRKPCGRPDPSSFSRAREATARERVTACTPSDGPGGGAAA
HTR5A inv ctr = inverse agonist of human HTR5A in OPRM1-OPRD1 counter-screen; P47898; 0.083% of 340,000 active; HTR5A cell line, luminescence, inverse agonism; inhibition, % at 9.3 µM; AID 504634; in the data active means inhibition mostly above about 23%, no sharp cut-off; inactive means mostly below about 18%;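 further: 0% = cells with DMSO and 100% = no-cell wells with DMSO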
HTR5A ag = counter-screen for OPRM1-OPRD1 agonists: human HTR5A agonism; P47898; HTR5A agonist assay, luminescence, cell-based; activation, % at 9.3 µM; 0.61% of 340,000 active; in the data active means activation mostly above about 9.5%, no sharp cut-off; inactive means mostly below about 7.6%;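 further: 0% = cells with vehicle only and 100% = reference agonist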
OPRM1-OPRD1 inv = inverse agonists of human mu-delta opioid receptor heterodimerization; inhibition, % at 9.3 µM; 0.21% of 340,000 active; cell-based MOR-DOR heterodimer luminescence, inverse agonism; P35372+P41143; AID 504357; in the data active means inhibition above about 22%, passing the limit was not always enough;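 further: 0% = cells with DMSO and 100% = wells without cells with DMSO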
MOR-DOR inv conf = OPRM1-OPRD1 heterodimer inverse agonism, confirmation. shares compounds with OPRM1-OPRD1 inv. cells expressing OPRM1/OPRD1 heterodimer, luminescence. inhibition, % at 9.3 µM. 20% of 580 active. AID 504900; in the data active means inhibition above about 32%;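 further: 0% = cells with DMSO and 100% = wells lacking cells with DMSO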
HTR5A inv ctr2 = inverse agonist of human HTR5A in OPRM1-OPRD1 counter-screen; shares compounds with OPRM1-OPRD1 inv; HTR5A-expressing cells, luminescence, inverse agonism; inhibition, % at 9.3 µM; 580 tested, under 10 active; call rule not given here;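 further: 0% = cells with DMSO and 100% = no-cell wells with DMSO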
Active calls of the source: *; i = inactive; . = no result given.

SMILES | MOR-DOR ag | HTR5A inv ctr | HTR5A ag | OPRM1-OPRD1 inv | MOR-DOR inv conf | HTR5A inv ctr2
CC(C)(C)c1cc(C(=O)NCC(=O)OCC(=O)c2cccc([N+](=O)[O-])c2)cc(C(C)(C)C)c1 | -9 | 11 | -3 | 46* | 37* | 52*
CSc1ccccc1C(=O)NCC(c1ccco1)N(C)C (stereo not given) | -1 | -24 | 8 | 5 | . | .
O=C1C(=O)N(CCCc2ccccc2)c2ccccc21 | -9 | 5 | -3 | 43* | 90* | 2
CCOC(=O)CN1C(=O)C(=O)c2cccc(C)c21 | -15 | 24 | -9 | 75* | i | -108
N#C/C(=C\c1ccncc1)c1nc2ccccc2c(=O)[nH]1 | -6 | 7 | -2 | 33* | -14 | 17
Cc1ccc(S(=O)(=O)N2CCOCC2)cc1NC(=O)COC(=O)c1ccc(Br)o1 | -2 | 6 | -2 | 7 | . | .
CCCCc1nc2cc(C(=O)N3CCN(c4nc(C)cnc4C)CC3)ccc2o1 | -1 | 12 | 0 | 8 | . | .
O=C1c2ccccc2-c2nnc(-c3ccccc3)cc21 | -16 | 1 | -5 | 97* | 99* | 7
O=C(NCCNc1ccc([N+](=O)[O-])cc1C(F)(F)F)c1ccccc1 | 1 | 10 | 0 | -4 | . | .
O=C(/C=C/c1ccccc1)NNc1ccc(Cl)cc1 | -6 | 14 | -5 | 31* | 11 | -7
C=CCNC(=O)c1onc(CSc2ccccc2)c1C(=O)NCC=C | 0 | 17 | -2 | 0 | . | .
Cc1cc(Br)ccc1N=C1C(=O)Nc2ccccc21 | -10 | 15 | -4 | 50* | 14 | 8
Cc1ccc([N+](=O)[O-])cc1N=C1C(=O)Nc2ccccc21 | -11 | 26 | -7 | 50* | -51 | -101
O=C(c1ccc(-c2cccc(C(F)(F)F)c2)o1)N1CCN(c2ccccc2O)CC1 | 5 | -8 | 1 | -32 | . | .
CC1(C)CC(CC(=O)NC(=S)Nc2ccc([N+](=O)[O-])cc2)C(=O)O1 (stereo not given) | -6 | 2 | -6 | 35* | -259 | -4
CC(=O)Nc1c(Cl)c(Cl)c2c(c1Cl)C(=O)c1cc(Cl)ccc1-2 | 2 | 5 | -1 | -11 | . | .
CCc1ccc2oc(C(=O)NC3CCS(=O)(=O)C3)cc(=O)c2c1 (stereo not given) | -1 | -27 | -3 | 4 | . | .
C=CCOc1ccccc1CN1CCC(n2nccc2NC(=O)c2ccccc2)CC1 | -3 | -29 | -2 | 16 | . | .
CCN(CC)CCOCCOC(=O)C1(c2ccccc2)CCCC1 | -1 | -5 | 1 | 3 | . | .
COc1cc(-n2nc(C)c3c2OC(N)=C(C#N)C3c2ccccc2)c(Cl)c(Br)c1O (stereo not given) | -8 | 10 | -4 | 34* | 20 | 15
FC(F)(F)c1cnc(NNC(=S)Nc2cccnc2)c(Cl)c1 | -12 | 29 | -7 | 66* | 45* | 42
c1ccc2cc(OCCCn3ccnc3)ccc2c1 | 1 | 12 | 7 | -4 | . | .
F[B-](F)(F)c1cncc2ccccc12 | -3 | -6 | 2 | 14 | . | .
CCS(=O)(=O)N1CCC(C(=O)OCC(=O)c2ccc(Br)cc2)CC1 | -7 | 6 | -3 | 35* | 1 | -2
Cc1ccc2c(c1)C(=O)C(=O)N2Cc1ccccc1 | -6 | -11 | 8 | 38* | 12 | -4
SMILES | MOR-DOR ag | HTR5A inv ctr | HTR5A ag | OPRM1-OPRD1 inv | MOR-DOR inv conf | HTR5A inv ctr2
Cn1c(NNC(=O)c2ccccc2F)cc(=O)n(C)c1=O | -4 | 26 | 0 | 23 | . | .
O=C(NCc1ccc2c(c1)OCO2)c1nc(S(=O)(=O)Cc2ccccc2F)ncc1Cl | -6 | 4 | -1 | 32* | 9 | -3
Cc1ccc(OCC(=O)OC(C)C(=O)NC2CCCCC2C)cc1C (stereo not given) | -3 | -11 | -2 | 12 | . | .
O=C(Nc1ccc(N2CCN(C(=O)c3cccs3)CC2)cc1)c1cccc(F)c1 | 2 | -13 | 4 | -14 | . | .
Cc1ccc(Cl)c2c1NC(=O)C2(O)CC(=O)c1ccc(Br)cc1 (stereo not given) | -5 | -14 | -3 | 30* | -1 | 8
CC(C)c1ccc(O)c(NC(=S)NC(=O)c2cccnc2)c1 | -8 | 30 | -11 | 43* | 32* | 27
Cc1ccc(C(=O)NCC(=O)N2CCc3ccccc3C2)cc1C | -1 | 1 | 0 | 4 | . | .
COc1cc(CNCCc2c[nH]c3ccccc23)ccc1OCc1ccccc1F | -1 | 2 | -3 | 6 | . | .
O=C(CN1C(=O)c2ccccc2C1=O)NCC(=O)OCC(=O)c1cccc([N+](=O)[O-])c1 | -15 | 1 | -1 | 73* | 45* | 14
Oc1c(C=Nc2ccccc2Cl)[nH]c2ccccc12 | -9 | 5 | -2 | 48* | 2 | 7
CCN(CC(=O)Nc1ccc(NC(C)=O)cc1)C(=O)/C=C/c1ccc([N+](=O)[O-])cc1 | 0 | -21 | -2 | 2 | . | .
Cc1nn(CC(=O)Nc2ccc3c(c2)CCC3)c(C)c1[N+](=O)[O-] | 2 | -11 | 4 | -8 | . | .
Cc1ccc(S(=O)(=O)N2CCOC2CNC(=O)C(=O)NCCc2ccc(S(N)(=O)=O)cc2)cc1 (stereo not given) | 0 | -14 | 4 | 1 | . | .
C=CCNC(=S)NCCCCC1NC(=S)N(CC=C)C1=O (stereo not given) | -3 | 22 | 0 | 25* | 7 | -4
CCCn1c2ccccc2c2nnc(SCC(=O)Nc3ncccn3)nc21 | -7 | 23 | -2 | 32* | 3 | 20
Cc1cc(C(=O)CCC(=O)N(C)CC(=O)Nc2c(Cl)cccc2Cl)c(C)s1 | -2 | 9 | -4 | 8 | . | .
CC(=O)NC1C(=O)Nc2c1cccc2C(F)(F)F (stereo not given) | -7 | -5 | 3 | 30* | 14 | -18
CC(C)(Oc1ccc(F)cc1)C(=O)OCC(=O)c1ccc(S(C)(=O)=O)cc1 | -15 | 20 | -9 | 58* | -35 | 0
CN1C(=O)C(O)(C2COC(C)(C)CC2=O)c2ccccc21 (stereo not given) | -8 | 5 | -2 | 32* | 10 | -1
CCCCNc1c(N)n(CC(C)C)c(=O)[nH]c1=O | 0 | -21 | -4 | 0 | . | .
CC(=O)Oc1ccc(OC(C)=O)c2c1CC(C)=C(C)C2 | -9 | 6 | -2 | 39* | 60* | 13
COC(=O)C1=C(C)N(Cc2ccccc2)C(=NCC(C)C)N[C@H]1c1cccc(C(F)(F)F)c1 | 9 | -9 | 5 | -54 | . | .
COc1cc(C)ccc1OCc1cc(C(=O)N(Cc2c(C)nn(C)c2C)C2CC2)no1 | -1 | 14 | 0 | 3 | . | .
CC(C)(C)S(=O)N1Cc2cc(CO)cc(-c3ccccc3)c2[C@@H]1CCO (stereo not given in full) | -2 | 10 | -3 | 11 | . | .
Cc1ccc2cc(CCNS(=O)(=O)c3ccc(Br)cc3)c(=O)[nH]c2c1C | 1 | -15 | 7 | -3 | . | .
Nc1c(Cl)ncnc1N/N=C/c1ccc2ccccc2n1 | -6 | 6 | -2 | 32* | 16 | 8
